Most compounds without a hit are left out; they make up all but 21% or so of the library.
Pf growth 48h = P. falciparum growth inhibition at 48 hours (one generation); P. falciparum luciferase growth in erythrocytes, 48 h; Potency, µM (doses to about 28.7 µM), without a hit: at the highest dose activity change, negative = inhibition, usual class: inhibitors; actives 5.9% (n = 310,000); also: potency is read from the fitted curve at half-maximal effect; % is scaled to controls: 0 for no effect and ±100 for the full control effect
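Luciferase-expressing P. falciparum in infected erythrocytes (2% hematocrit, 0.1% parasitemia final) in RPMI 1640/0.5% Albumax were exposed to compound for 48 hours at 37 C, 5% CO2; growth read as luminescence.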
HCMV inh = blocks human cytomegalovirus replication; HFF cells, HCMV-luciferase reporter, 72 h; hits give low values; activity change, negative = inhibition, % at 57.5 µM; actives 4.5% (n = 410,000); in the data active = activity change below about -60%; inconclusive = no clear call, values can overlap the other calls; inactive = above about -39%; also: % is scaled to controls: 0 for no effect and ±100 for the full control effect
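Compounds were evaluated in HFFs infected with an HCMV luciferase reporter virus (MOI 1 PFU/cell). Luciferase in lysates collected 72 h post infection served as the replication measure.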
Shiga toxin inh = blocks Shiga toxin action in Vero cells | Vero cells, Shiga toxin protein synthesis inhibition reporter | inhibition, % at 38.7 µM | actives 9.2% (n = 290,000) | AID 2315; in the data active = inhibition mostly above about 28%, no sharp cut-off; inactive = mostly below about 43%; also: 0% is about no effect
CHX counter = counter-screen hit for Shiga toxin inhibitors, cycloheximide | cell reporter, cycloheximide protein synthesis inhibition counterscreen | max response, % | actives 12% (n = 300,000); in the data active = max response mostly above about 13%, no sharp cut-off; inactive = mostly below about 14%; also: read at 38.3 µM for the half of the compounds with a filed dose; 0% is about no effect
HCV inh = blocks hepatitis C virus | Potency, µM (highest dose often 41.8 µM), without a hit: at the highest dose activity change, negative = inhibition, hits mostly inhibitors | Huh7.5.1 HCVcc-Cre infection, luciferase reporter, 44 h | actives 3.4% (n = 340,000); also: potency is read from the fitted curve at half-maximal effect; % is scaled to controls: 0 for no effect and ±100 for the full control effect
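After 44 h co-culture of compound, cells and HCVcc-Cre (~0.5 moi), substrate is added for 15 min at room temperature and luciferase measured over 15 sec. Cells were seeded at 1,000/well and pre-cultured 4 h.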
Pf growth 96h = P. falciparum growth inhibition at 96 hours; P. falciparum luciferase reporter growth, 96 h; Potency, µM (titrated, usually from 28.7 µM), for the others: top-dose activity change, negative = inhibition, hits mostly inhibitors; actives 6.9% (n = 320,000); AID 504834; also: potency is read from the fitted curve at half-maximal effect; % is scaled to controls: 0 for no effect and ±100 for the full control effect
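Compounds incubated with erythrocytes infected by luciferase-expressing P. falciparum (2% hematocrit, 0.05% parasitemia final) for 96 hours, 37 C in 5% CO2. Growth inhibition scored as decreased luciferase luminescence.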
* = called active by the depositor; i = inactive; u = inconclusive; x = not tested or not shown; [ ] = remark or other dose. Unless noted, calls follow the shape of the dose curve; as a rule, active = well fitted inhibition curve with a large enough effect; inconclusive = small, poorly fitted or top-dose-only effect, or another doubt; inactive = no such curve, though single readings can be large or run the other way.

SMILES	Pf growth 48h	HCMV inh	Shiga toxin inh	CHX counter	HCV inh	Pf growth 96h
CCN(CC(=O)Nc1c(F)cccc1F)C(=O)c1ccc(N2CCOCC2)c([N+](=O)[O-])c1	13.8%	-27.2	x	x	-22.6%	u
CCOC(=O)COn1c(=O)c(-c2ccc(OC)cc2)[n+]([O-])c2ccccc21	87.6%	-61.1*	27.4	1.3	17.5%	46.3%
Nc1ccc2c(c1)COC2=O	37.5%	48.4	82.6*	33.5*	-3.8%	u
CCCCCCOC(=O)c1ccccc1N	28.1%	-14.4	76.3	38.9*	9.2%	x
CCOc1ccc(CCNC(=O)C2CCC(CNS(=O)(=O)c3ccc(Cl)cc3)CC2)cc1OCC (configuration not stated)	x	5.3	x	x	x	x
Cc1ccc(OCCCC(=O)Nc2sc3c(c2C(N)=O)CCC(C)C3)cc1 (configuration not stated)	x	5.6	x	x	x	x
Nc1nn(-c2cccc(F)n2)cc1-c1ccccc1	i	16.2	107.3*	40.4*	-13.1%	i
CCSc1ccc([C@@H]2[C@H]3C(=O)N(C)C(=O)[C@H]3[C@]3(C(=O)OC)CCCCN23)cc1OC	10.4µM*	-0.4	x	x	-11.3%	u
CCOC(=O)c1c(C)[nH]c(C)c1S(=O)(=O)N1CCN(c2ccccc2OC)CC1	x	35.7	x	x	x	x
COc1cccc(CN(CCC(=O)O)Cc2cccc(OC)c2)c1	x	23.3	x	x	x	x
CCCCC(=O)NC(=S)Nc1ccccc1N1CCCCC1	u	1.9	0.8	-1.5	0.9%	u
Cc1nn(C)cc1C1Nc2ccccc2C(=O)N1O (configuration not stated)	-1.6%	47.1	43.1	6.5	6.5%	-12.7%
Cc1ccc2[nH]c(C(=O)N/N=C/c3ccccc3O)c(C)c2c1	2.33µM*	-99.5*	61.2*	25.4*	3.55µM*	4.65µM*
COC(=O)c1nc(-c2ccc3c(n2)C(=O)C(N)=C(OC)C3=O)c(N)c(-c2ccc(OC)c(OC)c2O)c1C	0.0928µM*	u	-6.9	10.9	2.24µM*	u
CCOC(=O)c1cnc2cc(C(F)(F)F)ccc2c1Nc1cc(C)ccc1OC	x	15.4	x	x	x	x
CC(C(=O)NCc1ccc(Cl)cc1)n1ccc2cc(S(=O)(=O)N3CCCCCC3)ccc21 (configuration not stated)	x	3.4	x	x	x	x
Cc1ccc(NC(=O)c2ccccc2NS(=O)(=O)c2ccc(F)cc2)cc1S(=O)(=O)N1CCCCC1	13.1µM*	-98.3*	-2.1	-0.9	u	11.7µM*
Cc1ccc(COc2cccc(/C=N/NC(=O)c3nnn(-c4nonc4N)c3C)c2)cc1	-1.9%	43.0	38.8	14.5*	-0.1%	18.4%
CCOc1ccc(C(O)(CCC(C)C)C(CN2CCOCC2)c2ccccc2)cc1 (configuration not stated)	7.38µM*	u	-6.4	-2.9	u	12.4%
CN(CC(=O)Nc1ccc(Cl)c(Cl)c1)CC(=O)N1CCc2ccccc21	x	-8.2	x	x	x	x
Cc1cc(F)ccc1NC(=O)CCS(=O)(=O)c1ccc2c(c1)NC(=O)CO2	x	-5.6	x	x	x	x
C=CCn1c(O)c(N=NC(=S)Nc2ccccc2F)c2ccccc21	u	-92.8*	-7.2	14.4	10µM*	-11.5%
O=C(CSc1nnc(Cc2ccccc2)o1)c1ccc2c(c1)OCO2	-23.6%	-2.1	x	x	-5.9%	7.5%
COc1cccc(-n2c(SCC(=O)Nc3nccs3)nnc2-c2ccoc2C)c1	8.28µM*	-23.9	14.1	7.0	-1.0%	145.3%
C#CCNC(=O)C[C@@H]1C[C@@]2(C(=O)OC)CCCCC=C2N(Cc2cccc3ccccc23)C1=O	x	1.8	x	x	x	x
SMILES	Pf growth 48h	HCMV inh	Shiga toxin inh	CHX counter	HCV inh	Pf growth 96h
COc1ccc2[nH]c3c(c2c1)CC(C)NC3=O (configuration not stated)	31.1%	-74.7*	-12.8	0.8	-26.9%	u
Cc1ccc(N2CC(NC(=O)c3ccc(S(=O)(=O)N4CCOCC4)cc3)CC2=O)cc1 (configuration not stated)	x	33.1	x	x	x	x
CN(C(=O)CSc1nc2ccccc2n1Cc1cccc(C(F)(F)F)c1)c1ccccc1	x	-12.3	x	x	x	x
Cc1ccc(S(=O)(=O)N2CCN(C(=O)c3ccnn3C)CC2)cc1C	7.2%	x	-32.1	-2.9	14.5%	17.3%
COc1cccc(NC(=O)CN(C)C(=O)c2cn(-c3ccccc3)nc2-c2cccnc2)c1	11.7µM*	-0.8	x	x	-3.1%	u
COC(=O)C1CCN(C(=O)CSc2nnc(-c3ccncc3)o2)CC1	12.7%	-0.3	-5.8	-2.6	-12.5%	5.22µM*
CC(=O)c1ccc(OCC(O)CN2C(C)CCCC2C)cc1 (configuration not stated)	x	3.1	-2.7	-5.7	19.4%	8.28µM*
O=C(NC1CCCCCCC1)c1ccc2c(c1)OCO2	-60.0%	-30.1	47.9*	41.8*	0.8%	1.7%
Oc1c(C=C2N=c3ccccc3=N2)sc(=S)n1-c1ccc(F)cc1	-26.4%	-16.6	13.1	0.3	u	u
COc1ccc(C(=O)NN/C(C)=C/C(=O)C(F)(F)C(F)(F)C(F)(F)F)cc1	4.9%	-10.1	43.7*	21.9*	35.2%	u
Cc1ccc(-c2noc(CSc3nnc(Cc4ccccc4)n3-c3ccc(Cl)cc3)n2)cc1	x	-11.6	-9.5	-1.7	u	9.28µM*
CC1=C(C(=O)N(C)C)C(c2ccc(N3CCOCC3)cc2)NC(=O)N1 (configuration not stated)	18.2%	u	23.5	9.1	10.6%	41.7%
COc1ccc(Cl)cc1Nc1cc(C)nc2ncnn12	x	71.8	x	x	x	x
O=C(CSc1nnc(Nc2ccccc2F)s1)Nc1cccc(S(=O)(=O)N2CCCCC2)c1	22.0%	8.9	74.6*	42.0*	12.6µM*	u
Cc1cc(NC(=O)CSc2nc(C3CCCCC3)nc3ccccc23)no1	u	-76.3*	-6.0	-1.2	-8.9%	u
Cc1cccc(C(=O)N2CCN=C2SCc2ccc([N+](=O)[O-])cc2)c1	33.4%	-6.6	3.0	17.0	-22.9%	29.3%
CCCCCC/C=N/Nc1nnc(Cc2ccc(OC)c(OC)c2)c(=O)[nH]1	15.9%	-18.9	-14.9	-1.5	-2.8%	31.4%
O=C(N/N=C\c1ccc(Cl)s1)C1COc2ccccc2O1 (configuration not stated)	2.2%	-30.9	-6.0	9.8	-28.4%	4.5%
CCCN(CC(=O)Nc1cccc(Br)c1)CC(=O)Nc1ccc(F)c(F)c1F	u	11.0	-10.8	-2.2	u	3.7µM*
CCCCCn1nc(C(=O)N(CC(C)C)c2c(N)n(CCCC)c(=O)[nH]c2=O)c2ccccc2c1=O	u	-4.2	x	x	-7.6%	u
O=C(CSc1nc2ccccc2c(=O)n1-c1ccc(F)cc1F)NC1CCS(=O)(=O)C1 (configuration not stated)	x	-33.7	x	x	x	x
Clc1ccc2nc(N3CCNCC3)nc(-c3ccccc3)c2c1	11.7µM*	u	-17.3	-0.9	10µM*	9.0%[5.75 µM]
COc1ccc(/C=C/C2=CC(C)(C)NC(=S)N2)cc1	u	u	13.8	7.8	u	9.28µM*
O=C(Nc1ccccc1N1CCN(C(=O)c2ccc(Cl)cc2)CC1)c1cc2ccccc2o1	u	28.0	-10.7	-2.0	11.0%	x
